eIF4H inh – inhibitors of RNA binding by human eIF4H | Q15056 | eIF4H fluorescence polarization binding assay | inhibition, % at 35 µM | hit rate 0.94% among 290,000 | AID 2012;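 further: calls also rest on retests at 20 µM and on dose response follow-up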
MLLE-PAM2 inh – inhibitors of microRNA-mediated deadenylation, human PABP1 MLLE binding; P11940; GST-MLLE / FITC-PAM2 fluorescence polarization; inhibition, % at 20 µM; hit rate 0.36% among 360,000; AID 588489; in the data active means inhibition above about 35%, passing the limit was not always enough
PABP polyA inh – blocks human PABP binding to poly(A) RNA | P11940 | calls only at 35 µM | fluorescence polarization | hit rate 1% among 290,000 | AID 2014;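 further: calls also rest on retests at 20 µM and on dose response follow-up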
HMGR II inh – inhibitors of class II HMG-CoA reductase from Enterococcus faecalis; hit rate 0.41% among 190,000; purified E. faecalis HMGR, NADPH absorbance 340 nm kinetic; inhibition, % at 10 µM; AID 1066;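 active means inhibition above a set limit, the median over all tested compounds plus 3 SD, cut at about 9.5% in these data; inconclusive means no clear call, values can overlap the other calls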;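 further: enzyme runs in reverse so mevalonate oxidation gives rising NADPH absorbance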
PHOSPHO1 block – blocks human PHOSPHO1 phosphatase activity. recombinant PHOSPHO1, absorbance phosphatase assay. inhibition, % at 13.3 µM. hit rate 1.1% among 290,000. AID 1565; in the data active means inhibition above about 60%
A number is an active result; - = inactive; ? = inconclusive; . = not tested or not shown; + = active, no number. In the library only some 2.4% were active in any assay of this set; here they are far more common. Unless noted, how the calls were made is not given here.

SMILES	eIF4H inh	MLLE-PAM2 inh	PABP polyA inh	HMGR II inh	PHOSPHO1 block
Cc1cc(C(=O)COc2ccc(F)cc2Br)c(C)n1C	-	-	-	9.6	-
CC(C)C(=O)N1CCC1(C)C(=O)Nc1ccc(-n2cncn2)cc1 (configuration not stated)	.	-	.	.	.
Cc1ccc2nc3c(cc(C#N)c(=O)n3-c3nccs3)c(=O)n2c1	98.5	-	+	-	-
CSc1cccc(NC(=O)/C=C/c2ccco2)c1	57	-	+	-	-
C/C=C\C(=O)Nc1cccc(C2=NOC3(C2)C[C@H](C(N)=O)N(C(=O)/C=C/CC)C3)c1 (some centres not stated)	-	-	-	.	-
Cn1c(=O)c2[nH]c(N=NN3CCCCC3)nc2n(C)c1=O	.	-	.	.	.
COCOCCn1cc(CN2CCS(=O)(=O)N(Cc3ccc(-c4ccc(F)nc4)cc3)C(C)C2=O)nn1 (configuration not stated)	.	-	.	.	.
Cc1cc(C)c2c(N)c(S(=O)c3ccc(C(C)(C)C)cc3)sc2n1 (configuration not stated)	-	-	-	-	106
C/C(=N\NC(=O)Cc1ccc(Cl)cc1)c1cccnc1	-	-	-	.	-
CCc1nc2ccc(C(=O)NCc3ccccc3OC)cn2c1N(CC)CCOC	.	-	.	.	.
Cc1ccc(S(=O)(=O)N2[C@@H](c3cccc(Cl)c3)C(C(=O)OC(C)(C)C)=CC[C@H]2c2ccc(C(C)C)cc2)cc1	.	-	.	.	.
CCOC(=O)c1c(C)[nH]c(N=Nc2ccc(C)cc2C)c1C	-	-	-	-	65
COC(=O)c1cc2c(-c3ccccc3)cc3ccccn3c-2c1C(=O)OC	?	-	+	-	-
O=C(O)C(=O)/C(=C\c1cccc2ccccc12)c1ccc2ccccc2n1	67.0	-	+	-	-
Cc1ccc(CNC(=O)CSc2nccn(-c3ccc(C)c(F)c3)c2=O)cc1	.	41	.	.	.
CCOc1cccc(-c2nnc3sc(-c4ccco4)nn23)c1	-	-	-	-	64
CCOc1cc(C(N)=O)cc(Br)c1OC	8.5	-	-	-	-
CC1(C)Cc2c(c(N3CCOCC3)nc3sc4c(=O)[nH]cnc4c23)CS1	-	-	-	-	108
O=C(CSc1nc(C2CC2)nc2c1cnn2-c1ccccc1)Nc1c[nH]c(=O)[nH]c1=O	-	-	-	-	-
COc1ccc(NC(=S)NCc2ccc(S(N)(=O)=O)cc2)c(OC)c1	+	-	-	-	-
CN(CCC#N)C(=O)COC(=O)c1ccc(Cl)c(S(=O)(=O)N(C)c2ccccc2)c1	-	-	-	-	-
O=C(O)c1ccc(-n2cccc2/C=N\NC(=O)c2cc3cc(Br)ccc3o2)cc1	86.3	-	+	.	-
COc1cc(/C=C2/NC(=O)N(Cc3ccccc3F)C2=O)cc(OC)c1OC	-	-	-	-	-
S=c1[nH]nc(-c2ccco2)n1-c1ccccc1Cl	-	-	-	-	-
Cc1cccn2c(=O)c3cc(C(=O)NCCCn4ccnc4)n(C)c3nc12	91	-	+	-	-
SMILES	eIF4H inh	MLLE-PAM2 inh	PABP polyA inh	HMGR II inh	PHOSPHO1 block
CSc1ccccc1NC(=O)C1=CC(c2cccs2)=NS(=O)(=O)N1C	-	-	-	.	-
Oc1ccc2ccccc2c1CNc1cnc2ccccc2c1	-	-	-	-	106
Cc1cccc(-n2c(SCC(=O)NCC3CCCO3)nc3ccccc3c2=O)c1C (configuration not stated)	.	-	.	.	.
COCc1n[nH]c(=S)n1-c1ccccc1	-	-	-	-	64
CC1(C(=O)NS(=O)(=O)c2ccc(F)cc2F)CCN1C(=O)CC1CCCCC1 (configuration not stated)	.	-	.	.	.
O=C(CCC1CCCN(C(=O)c2ccc3cc[nH]c3c2)C1)N1CCN(c2ccccn2)CC1 (configuration not stated)	-	-	-	-	-
CCN1CCN(C(=O)Cn2cnc3sc(C)c(S(=O)(=O)N4CCN(c5ncccn5)CC4)c3c2=O)CC1	-	-	-	-	-
CC1CCN(c2ccccc2NC(=S)NC(=O)c2ccco2)CC1	.	46	.	.	.
COc1cc(C(=S)N2CCCC2)cc(OC)c1O	-	-	-	-	75.5
O=c1c2cc(Cl)ccc2[nH]c(=S)n1Cc1ccco1	-	-	-	-	-
O=C(O)Cc1ccc(N=Nc2c(O)c(C(=O)O)cc3ccccc23)cc1	77	-	+	.	-
CCOC(=O)c1cc(C#N)c(SCC(=O)c2cc(C#N)c(SC)nc2C)[nH]c1=O	-	-	-	-	97.8
